# Source: the supplement of paper PMC9262897, “Low-cost anti-mycobacterial drug discovery using engineered E. coli” (Nature Communications, 2022)
# Where a name gives a salt, the structure may show the parent alone. ± gives the standard deviation of the averaged measurements.
# Test system: E. coli TESEC Mtb Alr
# Test: growth (OD600 after 10 h); higher = more growth (less inhibition)
# Conditions: arabinose 10000000 nM; compound 0.1 mM; raw OD600 reference: median of DMSO wells 0.146, cell-free background 0.041
# Method: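 TESEC Mtb Alr E. coli, or the Alr+ wild-type control, in 384-well plates with Prestwick library compounds at 0.1 mM and 1% DMSO, across arabinose induction levels of 1E3 to 1E7 nM. Growth is read as OD600 after 10 h at 37 °C in triplicate biological replicates.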
row,SMILES,growth
1,CCCCN(CCCC)CCC(O)c1cc2c(Cl)cc(Cl)cc2c2cc(C(F)(F)F)ccc12 (stereo not given) [Halofantrine hydrochloride],0.175 ± 0.0054
2,CO[C@@H]1[C@@H](O[C@@H]2O[C@H](C)[C@@H](O[C@H]3C[C@@](C)(O)[C@@H](OC(=O)CC(C)C)[C@H](C)O3)[C@H](N(C)C)[C@H]2O)[C@@H](CC=O)C[C@@H](C)[C@@H](O)/C=C/C=C/C[C@@H](C)OC(=O)C[C@H]1OC(C)=O [Josamycin],0.04137 ± 5.8e-05
3,Cc1ccccc1C(OCCN(C)C)c1ccccc1 (stereo not given) [Orphenadrine hydrochloride],0.159 ± 0.0037
4,O=C(NCC1CCCCN1)c1cc(OCC(F)(F)F)ccc1OCC(F)(F)F (stereo not given) [Flecainide acetate],0.143 ± 0.0024
5,C[C@]12CC[C@@H]3c4ccc(O)cc4C[C@@H](CCCCCCCCC[S+]([O-])CCCC(F)(F)C(F)(F)F)[C@H]3[C@@H]1CC[C@@H]2O (stereo not given in full) [Fulvestrant],0.137 ± 0.005
6,CN1CCN(CC(=O)N2c3ccccc3C(=O)Nc3cccnc32)CC1 [Pirenzepine dihydrochloride],0.148 ± 0.0028
7,CCCCC(=O)N(Cc1ccc(-c2ccccc2-c2nnn[nH]2)cc1)[C@H](C(=O)O)C(C)C [Valsartan],0.151 ± 0.0071
8,CCOc1ccccc1OCC1CNCCO1 (stereo not given) [Viloxazine hydrochloride],0.135 ± 0.0069
9,Cc1nc2n(c(=O)c1CCN1CCC(c3noc4cc(F)ccc34)CC1)CCCC2 [Risperidone],0.146 ± 0.0055
10,C=C1C(=O)O[C@H]2[C@H]1CC/C(C)=C/CC[C@@]1(C)O[C@@H]21 [Parthenolide],0.157 ± 0.0078
